According to PubChem BioAssay (NCATS):
Unmarked numbers belong to inactive results. Results filed as inconclusive are left out. Activity calls are given as the source filed them. Unless noted, the call rests on the fitted dose curve; in most records, active means well fitted curve in either direction with a large enough effect (not every such curve was filed as active); inconclusive means small, poorly fitted or top-dose-only effect, or another doubt; inactive means flat fitted curve, though single readings scatter.

Assays:
[1] = AP1 Signaling Pathway (AID 357); conditions: ME-180 AP-1-bla reporter, EGF-induced, beta-lactamase ratio, 5 h; at 17.2 µM (top of the series) unless noted;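 further: ME-180 reporter cells stimulated with EGF at its EC50 level; on the % scale 0 is the no-effect control and ±100 the full control effect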
Procedure, shortened: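 Cells are seeded overnight, exposed to compound titrations and an EC50 level of EGF for 5 hours at 37 °C, then loaded with CCF4 dye for 2.5 hours. Beta-lactamase activity under the AP-1 element is read as a blue/green ratio.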

[2] = Stat Signaling Pathway (AID 446); conditions: ME-180 SIE beta-lactamase reporter, IL-6 stimulated, 5 h; at 17.2 µM (top of the series) unless noted;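 further: ME-180 cervical cancer cells given 40 pM IL-6 alongside compound; SIE-controlled beta-lactamase reporter measured as 460/530 nm FRET emission ratio; on the % scale 0 is the no-effect control and ±100 the full control effect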
Procedure, shortened: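 FRET read-out (405 nm excitation, 460/530 nm emission) of a beta-lactamase reporter under a STAT-inducible element in ME-180 cervical carcinoma cells. Cells with compound receive 40 pM IL-6 for 5 h. Values are normalised to AC90 stimulation and AC90 JAK-inhibitor controls.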

[3] = biological target: Glucocorticoid receptor (Homo sapiens) (UniProt P04150); assay: GR-GFP Redistribution (AID 450;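 active means compounds whose dose series gives a full or clear partial fitted curve of increased nuclear translocation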; further: potency means the concentration at half of the fitted maximal effect)
Chain of Glucocorticoid receptor (Homo sapiens) (P04150 whole entry, looked up, the tested form may be a part): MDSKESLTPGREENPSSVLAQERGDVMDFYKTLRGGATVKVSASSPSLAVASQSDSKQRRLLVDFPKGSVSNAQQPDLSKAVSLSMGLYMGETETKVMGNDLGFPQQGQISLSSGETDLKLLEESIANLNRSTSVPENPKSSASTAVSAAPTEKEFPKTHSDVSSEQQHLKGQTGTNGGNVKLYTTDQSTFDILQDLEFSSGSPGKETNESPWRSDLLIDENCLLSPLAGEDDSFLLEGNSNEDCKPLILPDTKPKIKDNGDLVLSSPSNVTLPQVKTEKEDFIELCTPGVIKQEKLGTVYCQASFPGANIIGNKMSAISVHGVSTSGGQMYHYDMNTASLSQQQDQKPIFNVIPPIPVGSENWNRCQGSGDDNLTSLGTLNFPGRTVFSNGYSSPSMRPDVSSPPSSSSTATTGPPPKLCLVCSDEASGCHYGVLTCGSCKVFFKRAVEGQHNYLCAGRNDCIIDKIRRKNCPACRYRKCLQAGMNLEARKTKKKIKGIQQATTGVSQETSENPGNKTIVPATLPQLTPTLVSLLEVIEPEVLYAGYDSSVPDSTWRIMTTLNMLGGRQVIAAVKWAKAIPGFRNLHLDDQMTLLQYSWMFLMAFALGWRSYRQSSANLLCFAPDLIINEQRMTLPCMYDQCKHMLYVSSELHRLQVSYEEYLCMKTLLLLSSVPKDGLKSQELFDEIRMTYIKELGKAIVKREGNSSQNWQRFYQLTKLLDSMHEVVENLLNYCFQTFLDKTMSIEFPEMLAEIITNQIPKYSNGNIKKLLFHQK

[4] = qHTS Assay for Identification of Small Molecule Agonists for Hypoxia Response Element Signaling Pathway (AID 914; active means well fitted activation curve with a large enough effect in the signal ratio, with a control signal flat, not every such curve was filed as active; the % refers to the signal ratio; further: potency means the concentration at half of the fitted maximal effect; on activation: % of control where 0% means no effect); conditions: ME-180 HRE-bla reporter, beta-lactamase ratio, CoCl2, 17 h; activation: stronger effect = higher value
Procedure, shortened: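 AC50 values come from titration-series %Activity, taken as the 460/530nm ratio of CCF4 fluorescence (excitation 405nm). CellSensor HRE-bla ME-180 cells were treated 17 hours at 37 C with compound plus an EC50 level of CoCl2.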

[5] = biological target: Glucocorticoid receptor (Homo sapiens) (UniProt P04150); assay: GR-EFC Redistribution (AID 451; calls by dose curve; further: potency means the concentration at half of the fitted maximal effect); conditions: CHO-K1 GR-EFC translocation, beta-gal luminescence, 2 h
Procedure, shortened: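 CHO-K1 cells expressing nuclear EA and GR-ED fragments of b-gal; compounds titrated up to 46 uM final, 2 h at 37 C. GR nuclear translocation read as complemented b-gal luminescence after 1 h RT detection.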

[6] = biological target: Mitogen-activated protein kinase 10 (Mus musculus) (UniProt Q61831); assay: JNK3 AlphaScreen Assay (AID 530);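 further: kinase came from lysate of stimulated human HepG2 cells; signal reports phosphorylation of biotinylated GST-cJun 1-79 at Ser73 with 10 µM ATP; on the % scale 0 is the no-effect control and ±100 the full control effect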
Procedure, shortened: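 HepG2 lysate (IL-1b/TNFa pre-activated) + biotin-GST-cJun 1-79 + anti-pSer73 cJun; cpd titration, 15 min RT; ATP 10 uM start; Tris pH 7.6, MgCl2, DTT, vanadate; beads in EDTA buffer; AlphaScreen.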

[7] = biological target: Guanine nucleotide-binding protein G(i) subunit alpha-1 (Homo sapiens) (UniProt P63096); assay: qHTS Assay for Inhibitors of RGS12 GoLoco Motif Activity (Green Fluorophore) (AID 879; active means well fitted curve in the direction sought with a large enough effect; an effect the other way counts as inactive or inconclusive;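 further: 0% = labeled peptide with Gαi1 and full inhibition = labeled peptide alone without protein; negative values mean loss of peptide binding seen as reduced polarization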)
Chain of Guanine nucleotide-binding protein G(i) subunit alpha-1 (Homo sapiens) (P63096 whole entry, looked up): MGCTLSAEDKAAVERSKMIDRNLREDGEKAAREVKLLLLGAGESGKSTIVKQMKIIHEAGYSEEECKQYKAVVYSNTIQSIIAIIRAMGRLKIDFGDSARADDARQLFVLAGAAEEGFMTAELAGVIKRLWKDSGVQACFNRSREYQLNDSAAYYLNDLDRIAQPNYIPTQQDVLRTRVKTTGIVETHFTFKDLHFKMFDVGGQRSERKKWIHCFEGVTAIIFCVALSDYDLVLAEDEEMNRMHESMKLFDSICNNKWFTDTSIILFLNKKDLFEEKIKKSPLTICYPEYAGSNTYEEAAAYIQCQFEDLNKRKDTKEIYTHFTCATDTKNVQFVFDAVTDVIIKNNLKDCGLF
Procedure, shortened: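 A drop in FITC polarization marked displacement of the FITC-tagged RGS12 GoLoco peptide (10 nM) from Gαi1 (50 nM). Compounds were incubated 10 min at room temperature in Tris pH 7.5 buffer containing 150 mM NaCl, 0.1 mM GDP and 0.05% NP40; unlabeled peptide titration served as control.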

[8] = qHTS Assay for Identification of Small Molecule Antagonists for NFkB Signaling Pathway (AID 895; active means well fitted inhibition curve with a large enough effect in the signal ratio, with a control signal flat, not every such curve was filed as active; the % refers to the signal ratio; further: on the % scale 0 is the no-effect control and ±100 the full control effect)
Procedure, shortened: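 ME-180 NFkB-bla cells (beta-lactamase under NFkB response element), plated overnight, treated with compound then 10 pM TNF alpha (about EC50) for 5 hrs at 37 C. LiveBLAzer FRET read at 460/530 nm emission, 405 nm excitation.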

[9] = qHTS Assay for Identification of Small Molecule Agonists for Thrombopoietin (TPO) Signaling Pathway (AID 917; active means well fitted curve in the direction sought with a large enough effect; an effect the other way counts as inactive or inconclusive; further: on the % scale 0 is the no-effect control and ±100 the full control effect)
Procedure, shortened: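 Stimulation at the TPO EC50 (26 pM final) was used to detect activators. Ba/F3 mouse cells bearing human TPO receptor and a luciferase reporter under the Glycoprotein IIb promoter were exposed to compounds for 24 hrs at 37 C.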

[10] = biological target: Pyruvate kinase (Leishmania mexicana) (UniProt Q27686); assay: qHTS Validation Assay for Inhibitors of Leishmania Mexicana Pyruvate Kinase (AID 945; active means well fitted curve in the direction sought with a large enough effect; an effect the other way counts as inactive or inconclusive;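 further: 0% = DMSO only neutral control wells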)
Chain of Pyruvate kinase (Leishmania mexicana) (Q27686 2-499 E452W): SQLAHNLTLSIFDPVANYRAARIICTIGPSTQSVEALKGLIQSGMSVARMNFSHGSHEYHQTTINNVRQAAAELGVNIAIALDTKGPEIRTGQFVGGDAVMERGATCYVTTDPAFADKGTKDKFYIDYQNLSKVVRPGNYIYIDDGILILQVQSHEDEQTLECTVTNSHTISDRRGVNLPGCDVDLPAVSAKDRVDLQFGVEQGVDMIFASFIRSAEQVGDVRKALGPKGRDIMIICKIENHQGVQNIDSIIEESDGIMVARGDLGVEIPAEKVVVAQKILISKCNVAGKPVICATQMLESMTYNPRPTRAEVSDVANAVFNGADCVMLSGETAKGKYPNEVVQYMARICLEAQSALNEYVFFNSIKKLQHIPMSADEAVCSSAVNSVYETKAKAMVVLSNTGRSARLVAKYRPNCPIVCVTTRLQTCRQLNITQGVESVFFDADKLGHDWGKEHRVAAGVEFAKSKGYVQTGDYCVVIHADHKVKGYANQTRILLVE
Procedure, shortened: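 Purified LmPYK (E451W mutant, 0.2 nM) was incubated 1 h at room temperature with 0.5 mM PEP and 0.1 mM ADP in 50 mM imidazole pH 7.2, 50 mM KCl, 7 mM MgCl2; ATP formed was read by PKLight luminescence, normalized to DMSO wells.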

[11] = biological target: Pyruvate kinase PKM (Homo sapiens) (UniProt P14618); assay: qHTS Assay for Activators of Human Muscle Pyruvate Kinase (AID 954; active means well fitted curve in the direction sought with a large enough effect, not every such curve was filed as active;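 further: 0% = uninhibited enzyme and -100% = no enzyme or full thiadiazolimine inhibition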)
Chain of Pyruvate kinase PKM (Homo sapiens) (P14618 whole entry, looked up): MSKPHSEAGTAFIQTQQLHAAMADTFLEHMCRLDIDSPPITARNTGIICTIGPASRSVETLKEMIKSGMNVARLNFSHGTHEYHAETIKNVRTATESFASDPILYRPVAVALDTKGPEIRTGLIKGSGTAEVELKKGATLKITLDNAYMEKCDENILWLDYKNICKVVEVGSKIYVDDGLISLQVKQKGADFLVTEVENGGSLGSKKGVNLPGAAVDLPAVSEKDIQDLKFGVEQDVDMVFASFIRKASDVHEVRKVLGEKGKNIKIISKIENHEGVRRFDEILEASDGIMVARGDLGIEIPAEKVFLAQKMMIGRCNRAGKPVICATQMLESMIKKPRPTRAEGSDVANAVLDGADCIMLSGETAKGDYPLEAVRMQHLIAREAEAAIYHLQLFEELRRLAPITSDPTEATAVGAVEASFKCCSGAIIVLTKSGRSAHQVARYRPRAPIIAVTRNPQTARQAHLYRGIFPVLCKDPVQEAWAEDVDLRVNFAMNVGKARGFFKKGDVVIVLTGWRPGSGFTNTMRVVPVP
Procedure, shortened: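 ATP production by PKM2 detected via luciferase luminescence after 1 h room-temperature reaction (0.1 nM enzyme, PEP at Km 0.5 mM, ADP 0.1 mM, pH 7.2 imidazole buffer). Inhibition scaled to no-enzyme control; activation referenced to 0.3 nM enzyme wells.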

[12] = biological target: Alpha-galactosidase A (Homo sapiens) (UniProt P06280); assay: Counterscreen for Glucocerebrosidase Inhibitors: qHTS Assay for Human alpha-Galactosidase at pH 4.5 (AID 992; active means well fitted curve in the direction sought with a large enough effect; an effect the other way counts as inactive or inconclusive; further: 0% is about no effect)
Chain of Alpha-galactosidase A (Homo sapiens) (P06280 whole entry, looked up): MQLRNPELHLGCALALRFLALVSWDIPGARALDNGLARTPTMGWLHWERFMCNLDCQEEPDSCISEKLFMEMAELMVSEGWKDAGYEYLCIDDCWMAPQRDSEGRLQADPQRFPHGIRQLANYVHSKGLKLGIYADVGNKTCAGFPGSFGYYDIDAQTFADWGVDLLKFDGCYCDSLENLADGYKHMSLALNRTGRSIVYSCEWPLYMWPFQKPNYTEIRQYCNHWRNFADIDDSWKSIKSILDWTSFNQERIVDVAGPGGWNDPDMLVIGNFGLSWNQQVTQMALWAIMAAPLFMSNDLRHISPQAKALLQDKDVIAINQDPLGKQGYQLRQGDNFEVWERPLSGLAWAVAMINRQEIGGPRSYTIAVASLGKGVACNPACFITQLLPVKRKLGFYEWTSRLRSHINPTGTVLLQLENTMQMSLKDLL
Procedure, shortened: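 Fluorogenic 1536-well qHTS at pH 4.5 (citrate, Tween-20): 2 nM enzyme, 80 uM 4-MU-alpha-galactoside, 20 min room temperature, NaOH/glycine stop. Titration 0.7 nM to 77 uM, data normalized to no-enzyme and full-activity controls, Hill-fitted AC50.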

[13] = biological target: alpha-glucosidase (Oryza sativa, rice) (UniProt Q653V4); assay: Counterscreen for Glucocerebrosidase Inhibitors: qHTS Assay for Rice alpha-Glucosidase at pH 5.0 (AID 997; active means well fitted curve in the direction sought with a large enough effect; an effect the other way counts as inactive or inconclusive;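 further: 0% = full activity with enzyme and -100% = basal without enzyme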)
Procedure, shortened: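 Endpoint fluorogenic assay at pH 5.0: compounds (0.7 nM to 77 uM) titrated against 4 nM rice enzyme and 400 uM 4-MU-alpha-glucoside for 20 min at room temperature; NaOH/glycine stop, read ex 365/em 440 nm, Hill-fitted AC50.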

SMILES: CC12CN3CC(C)(CN(C1)C3c1ccc(Br)cc1O)C2 (configuration not stated)
- activity change, negative = inhibition [1]: -9.61%
- activity, negative = inhibition [2]: -0.00253%
- Potency [3]: > 20.6 µM
- activation [4]: -25.5%

SMILES: CC(=O)O[C@@H]1[C@H]([N+]2(C)CCCCC2)C[C@@H]2[C@@H]3CC[C@@H]4C[C@@H](OC(C)=O)[C@H]([N+]5(C)CCCCC5)C[C@@]4(C)[C@H]3CC[C@]21C
- activity change, negative = inhibition [1]: 13.6% [at 38 µM]
- activity, negative = inhibition [2]: 18.1% [at 38 µM]
- Potency [3]: > 46 µM
- Potency [5]: > 46 µM
- Potency [6]: inactive
- outcome [7]: inactive
- Potency [8]: inactive
- Potency [9]: inactive
- Potency [10]: inactive
- outcome [11]: inactive
- outcome [12]: inactive
- outcome [13]: inactive

SMILES: Cc1cccn2c(=O)c(/C=C(\C#N)S(=O)(=O)c3ccccc3)c(N3CCN(C)CC3)nc12
- activity change, negative = inhibition [1]: -0.352%
- activity, negative = inhibition [2]: 3.87%
- Potency [3]: > 20.6 µM
- activation [4]: -11.6%

SMILES: CCc1nc(N2CCCC2)c(C#N)c2c1CCCC2
- activity change, negative = inhibition [1]: -16.4%
- activity, negative = inhibition [2]: -19.9%
- Potency [3]: > 20.6 µM
- activation [4]: -12%

SMILES: COc1ccc(OC)c2c(N)c(C#N)c(C(F)(F)C(F)(F)F)nc12
- activity change, negative = inhibition [1]: 5.08%
- activity, negative = inhibition [2]: 14%
- Potency [3]: > 20.6 µM
- Potency [4]: 10 µM (active)

SMILES: O=c1/c(=C\c2cccn2-c2ccccc2)sc2nc3ccccc3n12
- activity change, negative = inhibition [1]: 2.64%
- activity, negative = inhibition [2]: 14.8%
- Potency [3]: > 20.6 µM
- Potency [4]: 12.6 µM (active)
